The campaign covered roughly 53,000 sequences. About 3,700 (7%) were called active.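 How the source made its calls: active means gene knockdowns whose robust z-score for IL-1 alpha signal is at least 2 or at most -2, so actives lie on both sides; inactive means the rest.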 Many of the other results were omitted from the sample, so actives are more common in it than they were.
Assay: Components of the Cytosolic LPS Sensing Pathway: Gene Identification via Genome-wide siRNA Screen;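 further: robust z of the log signal after scaling to non-targeting control siRNA wells of the plate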
Details: RAW264.7 macrophages, IL-1a HTRF, actives lie on both sides, screened at 100 nM (by protocol), cells primed 5 h with Pam3CSK4 first
Summary of the method: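 RAW264.7 mouse macrophages reverse-transfected with single siRNAs (100 nM final) for 48h, primed with Pam3CSK4 for 5 hours, then transfected with LipidA for 24 hour. Supernatant IL-1a read by HTRF; values normalized to negative-control median, log-transformed robust z-scores.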

Row | Sequence | z-score
1 | GAUUUGGUGUCUGCCGAGATT against Prrt1 | 1.73 (inactive)
2 | GCUUAAGCAGUGAUAAUAATT against B230317F23Rik | -1.65 (inactive)
3 | GGACACCAUAUGGUUAGCUTT against Tedc1 | -2.25 (active)
4 | GGCUCACUCAUUUGUCAGATT against Soat1 | 0.0924 (inactive)
5 | GCACAUUGUCUAGUAGUAATT against Zfp280d | -0.622 (inactive)
6 | GCGUGCAUAUAUCCAAUGCTT against Tardbp | 1.36 (inactive)
7 | GGUGGUGAAGCUAAAGCAGTT against Prkaca | -1.58 (inactive)
8 | GGGUUUCCAAGAAGGAAGCTT against Utp25 | 0.852 (inactive)
9 | GGCUCUCAGUGCCAUCAUUTT against Stk40 | -0.858 (inactive)
10 | GCAAUGAACUAUGAAGGCATT against Npm1 | -0.32 (inactive)
11 | CGACAUUGAUAUCGUGCGCTT against Gadd45g | -0.827 (inactive)
12 | GGGAAAAGUGACUAGGCUUTT against Ngb | -0.331 (inactive)
13 | CCGGGUCAGGACAAUUCAUTT against Hsd17b1 | 1.87 (inactive)
14 | GGAAGAGAGCAGAAAGAAGTT against Trim35 | -0.135 (inactive)
15 | GGUACAGAAACAGUUAGUUTT against Olfr432 | 0.328 (inactive)
16 | GCAUGAAGUUGCACAUCCCTT against Cox8b | -0.42 (inactive)
17 | GAAGGGACUUCAAAGUUGATT against Ndufb10 | 3.3 (active)
18 | CGUGAUGUACAUGCAGGAUTT against Slc48a1 | 2.83 (active)
19 | CCUCUUAAACAUGUCCUAGTT against Atp6v0a2 | -1.04 (inactive)
20 | CCAGAUCGGGAAAAAGGGUTT against Tsn | -2.04 (active)
21 | GGUCUGAUUGUCCUCUCUUTT against Slc35b4 | 3.25 (active)
22 | CCCUGAACCCUAACAUCACTT against Tcirg1 | 0.593 (inactive)

Row | Sequence | z-score
23 | GGAUAAUGCUCCAUCAUAGTT against Nab1 | -0.419 (inactive)
24 | GGCGGAUCUCUUGAGUGUUTT against Glyctk | 0.213 (inactive)
25 | GCUUUCUGAAGUAGCAAAGTT against Nit2 | 0.42 (inactive)
26 | CGAGGGAAUGCACUACAACTT against Chpf | 2.16 (active)
27 | GGUGCAUUAUCUUGGUUCGTT against Hmga2 | -2.46 (active)
28 | GCCUCAUUAUAAAUCACACTT against Bclaf3 | 0.752 (inactive)
29 | GGGUGGUUAGAACAGCCACTT against Prss16 | -1.21 (inactive)
30 | GGACAUAGAUCUACCUGAATT against Ctsb | -1.48 (inactive)
31 | GCAUAUGAUUGUCAUGAGUTT against Olfr319 | -1.47 (inactive)
32 | GCUGCUCAAACAUAAUGAATT against Osbpl2 | -0.419 (inactive)
33 | GGAAUGAGAAGAGAGGAUCTT against Rpp25 | -0.239 (inactive)
34 | GCGAGAGAUUCUUUCCCUGTT against Traf6 | -1.24 (inactive)
35 | GGACUCUUCAGCUUCCAGUTT against Uts2 | -0.0543 (inactive)
36 | GGUCCCUUGAUGUCGAUUATT against Stt3b | -1.15 (inactive)
37 | GGCCAUUUCUUUCAUAGAUTT against Dusp6 | 0.509 (inactive)
38 | GGGAAUAUGACUGAAUAUATT against Ss18 | -1.05 (inactive)
39 | GCACACUGAUGAACUUACCTT against Ston2 | 2.55 (active)
40 | CGUUGCUGACUGCUAUGAATT against Tmprss13 | -1.22 (inactive)
41 | GCGCGUGACAAGGAGGAUUTT against Ska3 | 1.03 (inactive)
42 | GGCCAGAGUAUCGAUGUUCTT against Slc25a14 | -0.566 (inactive)
43 | GGACAAGAACCUGAAGCGGTT against Cdk5r1 | -0.355 (inactive)
44 | GGAUCUUUUCCAAAGAAAUTT against Dusp10 | -0.409 (inactive)

Row | Sequence | z-score
45 | GGAAUCAGUGACCUUUUUCTT against Arf2 | -2.05 (active)
46 | GGCUACAGCCGUCAAAGAUTT against R74862 | -0.091 (inactive)
47 | GGGCAUAUUUGGAAUCUGATT against Rtn4 | 2.51 (active)
48 | CGCAGGACUAUAAACUGAATT against Ptdss2 | 0.954 (inactive)
49 | UCACCCUGUUCGUAAUCAUTT against Olfr467 | -0.17 (inactive)
50 | GGCCAGACACUACAGGUAATT against Aldh16a1 | 0.0594 (inactive)
51 | GGAAUUAAGAAGACAAUUCTT against Emc2 | -1.22 (inactive)
52 | GGAAAUAAUGUUACUGACATT against Zfp445 | -0.178 (inactive)
53 | GGAGAAAAUUCAAGUCACCTT against Olfr663 | 0.215 (inactive)
54 | GGGUGAUGCCCUUGAAUCUTT against Twf2 | 2.48 (active)
55 | GGACCUGCCCAAAUCUGAUTT against Fbxo40 | 0.307 (inactive)
56 | GCCGACAACACAAAAUUAUTT against Vps26b | 0.4 (inactive)
57 | GGAGAGGAGUUCUUCAUUCTT against Adamts1 | -1.38 (inactive)
58 | GGCACAAAAGAAGAAGAUGTT against Retsat | -1.7 (inactive)
59 | GGUUGAAGUCUAUUCUCGATT against Trap1 | -0.139 (inactive)
60 | GGGACACAGCUAAAAGCUUTT against Fam20b | 0.146 (inactive)
61 | GGAACACAACUUCCUGUUCTT against Map11 | 1.05 (inactive)
62 | GCAAGUCGUAAGCCUCAGGTT against Mrps10 | 0.533 (inactive)
63 | GGAUAGUCAGAAAUGGAAATT against Chmp4c | -0.43 (inactive)
64 | GCUGCUUGCUGACCUCCUATT against Olfr522 | 0.358 (inactive)
65 | GCAACAUUAGGAUUUAUAGTT against Gask1b | 0.0376 (inactive)
66 | GCAGCUAAAACAAGUUUGATT against Sntg2 | -0.565 (inactive)

Row | Sequence | z-score
67 | GGUGCAAGUUCCCAUUAUATT against Tpsab1 | -0.405 (inactive)
68 | GGAAACCUGCAUCCUAUGATT against Olfr195 | -0.196 (inactive)
69 | GCCUUAACCACAAUUAAAATT against Etfrf1 | -0.578 (inactive)
70 | GGGACAAUUCAGGAUGGAGTT against Ift88 | 0.0559 (inactive)
71 | GGUCAGAAAAGUAUGUUGGTT against Naip5 | 0.208 (inactive)
72 | GGACAUGUUUGUGUUAAAGTT against Ctnna1 | 0.187 (inactive)
73 | GGCAUUGUGAAAUCCUAUUTT against Lhx5 | -1.31 (inactive)
74 | GCCUUUCUUCAGUGUUCACTT against Gm128 | 0.498 (inactive)
75 | GCUGCCUCUUUCUUUGCUUTT against Pllp | -0.769 (inactive)
76 | CCCUUUCAUUGUGCAUUAATT against Hdhd2 | -2.22 (active)
77 | GGAAUGUAAGAACCCUUGCTT against Adam19 | 1.77 (inactive)
78 | UAGUCACAAGGUUUGAAACTT against Fbxw24 | -0.822 (inactive)
79 | CUAUCAAGGGCAGUCAACUTT against Olfr1208 | -2.38 (active)
80 | CCCUACUGUAUUAGAAAACTT against Dnph1 | 2.1 (active)
81 | GGCCUUCGUCAUCUUCAAGTT against Snrpa | 1.05 (inactive)
82 | GGAAGUCAACCGAGUCUUCTT against Sp140 | 0.011 (inactive)
83 | GGCAGAAAACAAGAUAAAGTT against Eif4h | -0.325 (inactive)
84 | GGAGAUAUGGCCAUCACUCTT against Toe1 | 1.11 (inactive)
85 | GGGUAGGAGGAAAGUGUUCTT against Olfr1093 | 1.55 (inactive)
86 | GCAAAUACUCAAGUUCAGATT against Cpt1b | 0.382 (inactive)
87 | GGGUUAAGGUAGUUUCUAATT against 4930579C12Rik | 0.613 (inactive)
88 | GGCUAUUUAUAAGUCCAGUTT against Uso1 | -0.307 (inactive)

Row | Sequence | z-score
89 | CCGUAUUUGGACUGAGCAATT against Chic2 | 0.63 (inactive)
90 | GGGUACAAAGGCUGUAGUUTT against Sec61a1 | -2.42 (active)
91 | CGACUCUUGCCUGUUCGUGTT against Adamtsl5 | -2.48 (active)
92 | GGAGUGACAAAAAUGUCGGTT against Snx13 | -0.56 (inactive)
93 | GCACAGUACCAUAACGGCUTT against Nampt | -2.06 (active)
94 | GGACCAUCCCUGUUUUAUATT against Ifrd2 | -0.0712 (inactive)
95 | GGUGACUGAAAUCAAACACTT against Il9r | -1.71 (inactive)
96 | GGCUAAAGACCAGUAUUUGTT against Cdh7 | 2.47 (active)
97 | CCACUCAAGAUCGAUACCUTT against Fgd1 | 0.167 (inactive)
98 | GGCUGUGGAAGUGCAGAACTT against Dnmt3a | -2.53 (active)
99 | GGAUUUGAGUUGAAGCGUGTT against Zscan20 | -0.129 (inactive)
100 | GCUUCAUGAUGAAUCACCUTT against Otulinl | -2.1 (active)
101 | GGAAAGAAUCCACUUGCAUTT against Xkr5 | -1.35 (inactive)
102 | GGAGAAAACCUAGAAAUUUTT against Galnt1 | 0.238 (inactive)
103 | CCGCGUGUGCUCCUUUUUGTT against Zcchc3 | -0.627 (inactive)
104 | GCAGUGGUAGAACAUCCAATT against Bhmt2 | 0.585 (inactive)
105 | GCACUGUUUGUGCAAACAATT against C130071C03Rik | -2.22 (active)
106 | GCUCCAACUACAUUGACUATT against Olfr1410 | -0.396 (inactive)
107 | GGAGAAAUCAAGCAAAGAUTT against Soat1 | -0.0846 (inactive)
